# Experimental data as given in PubChem BioAssay (EPA / NIEHS).
# Inconclusive results are not listed. The source made the active and inactive calls. Rule for the calls, unless noted: active = hit-call score of the fitted dose curve at least 0.9, where 1 is the maximum; inactive = score below 0.9.
# Key:
# [1] = Tanguay_ZF_120hpf_TR_legacy: (Legacy) Oregon State University Tanguay Lab 120 Hour Post-fertilization zebrafish Assay for Touch Response (AID 2283667; active = hit-call score of the fitted dose curve at least 0.9, where 1 is the maximum)
# Summary of the method: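 Binary touch-response endpoint in larvae at 120 hpf after static waterborne exposure from embryo stage (28°C, 0.64% DMSO vehicle, 5 uM trimethyltin chloride as positive control); embryos dead at 24 or 120 hpf excluded; fitted as gain versus DMSO.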
# [2] = CCTE_Padilla_ZF_144hpf_TERATOSCORE: (Legacy) CCTE's 144 Hour Post-fertilization zebrafish Assay Teratoscore, Padilla Lab (AID 2283679);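 for AC50: zebrafish embryos with chorions exposed by immersion from 6-8 hpf to 5 dpf with daily renewal; teratogenicity score from eye scoring of death hatching and malformations at 144 hpf; higher score means more developmental defects relative to DMSO baseline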
# Summary of the method: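 Larvae scored by eye at 144 hpf for death, hatching and malformations after a day in clean Hanks'. Before that, daily-renewed exposure at 80 uM (0.4% DMSO, 26C) from roughly 6-8 hpf through 5 dpf, 4 embryos per chemical.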
# [3] = Tanguay_ZF_120hpf_ActivityScore_legacy: (Legacy) Oregon State University Tanguay Lab 120 Hour Post-fertilization zebrafish Assay Score for Activity (AID 2283742; active = hit-call score of the fitted dose curve at least 0.9, where 1 is the maximum;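 for AC50: dechorionated Tropical 5D wild-type zebrafish embryos held singly per well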)
# Summary of the method: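 Binary scoring of mortality and morphology by brightfield at 24 and 120 hpf, summarised into one activity score from 18 components relative to DMSO. Wild-type Tropical 5D zebrafish, chorion removed at 4 hpf, static exposure 6–120 hpf, 28 °C.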
# [4] = CEETOX_H295R_MTT_cell_viability: Viability Assessment in the CeeTox HT-H295R MTT Assay (AID 2283718)
# Summary of the method: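 MTT reduction (0.5 mg/ml, 4 h at 37 C; absorbance at 570 and 650 nm) gave viability as background-corrected percent change versus controls. H295R cells had 48 h forskolin (10 uM) prestimulation, then 48 h chemical exposure at 0.1% DMSO.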
# [5] = STM_H9_OrnithineISnorm_perc: Stemina devTOX quickPredict H9 human embryonic stem cell (hESC)-based Assay for Ornithine (ORN) Metabolite Biomarker, Normalized (AID 2283712);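 note: ornithine released into spent medium during last day measured by mass spectrometry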
# Summary of the method: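 UPLC-HRMS readout: endogenous ornithine EIC area / 13C-ORN internal standard, then % of 0.1% DMSO median. H9 hESCs (pluripotent), 72h exposure, re-dosed with fresh media q24h; last 24-h spent media, deproteinized in 40% acetonitrile.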
# [6] = STM_H9_CystineISnorm_perc: Stemina devTOX quickPredict H9 human embryonic stem cell (hESC)-based Assay for Cystine (CYSS) Metabolite Biomarker, Normalized (AID 2283713)
# Summary of the method: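 UPLC-HRMS read-out: endogenous cystine peak area in spent medium, normalized to isotope-labeled internal standard and to median of 0.1% DMSO controls. Pluripotent H9 cells, 72h exposure, daily medium/compound replenishment; medium from last 24h sampled.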
smiles,measurement,setting,value
O=c1[nH]sc2ccccc12,outcome,[1],inactive
same,AC50,[2],16.4 µM (active)
same,outcome,[3],inactive
c1ccc(C[n+]2cccc3ccccc32)cc1,outcome,[1],inactive
same,outcome,[2],inactive
same,outcome,[4],inactive
CCCC(=O)OCCC(C)C,outcome,[3],inactive
O=c1ccc2ccccc2o1,outcome,[1],inactive
same,outcome,[2],inactive
same,outcome,[3],inactive
CC(O)CC(C)(C)O (stereo not given),outcome,[2],inactive
COc1cccc([C@H](O)C2CCN(CCc3ccc(F)cc3)CC2)c1OC,outcome,[1],inactive
same,AC50,[2],124 µM (active)
same,outcome,[5],inactive
same,AC50,[6],6.34 µM (active)
same,outcome,[4],inactive
CC[C@H](NC(=O)c1cc(F)ccc1NS(=O)(=O)c1cccc2cccnc12)c1ccccc1,outcome,[1],inactive
same,outcome,[2],inactive
same,outcome,[5],inactive
same,outcome,[6],inactive
CC[C@@H]1C[C@H](N(Cc2cc(C(F)(F)F)cc(C(F)(F)F)c2)C(C)=O)c2cc(C(F)(F)F)ccc2N1C(=O)OC(C)C,outcome,[3],inactive
CC1(C)NC(=O)N(c2ccc([N+](=O)[O-])c(C(F)(F)F)c2)C1=O,AC50,[2],17.2 µM (active)
CCCCCCCCCCCO,outcome,[1],inactive
same,AC50,[2],62.4 µM (active)
same,outcome,[3],inactive
CCCCOC(=O)c1ccc(O)cc1,AC50,[1],49.3 µM (active)
same,AC50,[2],5.07 µM (active)
same,AC50,[5],42.3 µM (active)
same,outcome,[6],inactive
same,outcome,[4],inactive
same,AC50,[3],41 µM (active)
c1ccc2ccccc2c1,outcome,[1],inactive
same,outcome,[3],inactive
O=C=NCCCCCCN=C=O,AC50,[5],0.0164 µM (active)
same,outcome,[6],inactive
CCCCCCCCOc1ccc(C(=O)c2ccccc2)c(O)c1,outcome,[4],inactive
same,outcome,[3],inactive
Cc1cc2c(cc1C(F)(F)F)N(C(=O)Nc1ccc(Oc3cccnc3C)nc1)CC2,outcome,[1],inactive
same,outcome,[4],inactive
same,outcome,[3],inactive
OCCO,outcome,[1],inactive
same,outcome,[5],inactive
same,outcome,[6],inactive
O=CCCCC=O,outcome,[1],inactive
same,outcome,[2],inactive
same,outcome,[3],inactive
CC(C)(O)c1ccc(CNC(=O)c2cccnc2Oc2ccc3nonc3c2)cc1,outcome,[4],inactive
CCCCCCCCN(C)CCCCCCCC,outcome,[1],inactive
same,outcome,[5],inactive
same,outcome,[6],inactive
same,outcome,[4],inactive
Clc1ccccc1C(c1ccccc1)(c1ccccc1)n1ccnc1,AC50,[1],25 µM (active)
same,AC50,[2],1.53 µM (active)
same,outcome,[4],inactive
same,outcome,[3],inactive
CN1C(=O)CC[C@H]1c1cccnc1,outcome,[1],inactive
same,outcome,[5],inactive
same,outcome,[6],inactive
O=C(O)c1ccccc1-n1cc(C(=O)O)c(=O)c2cc(Nc3c(F)cc(F)cc3Cl)c(Cl)cc21,outcome,[1],inactive
same,outcome,[3],inactive
